Our source for the growth values is PubChem BioAssay (NCI).

This is part of a sample that, as a whole, favours compounds with a hit. Of some 83,000 tested, about 20% had one in any assay.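 Each cell line was grown in a 96-well plate and treated with one concentration of compound for 48 hours. Values below 10 were considered active.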 Values without a mark were called inactive. Calls of active or inactive are those of the source.

Some test systems named below: HOP-92 NSCLC; 786-0 renal; MALME-3M melanoma; RXF 393 renal; EKVX NSCLC; SN12C renal; TK-10 renal; A498 renal; CCRF-CEM leukemia; RPMI-8226 leukemia; OVCAR-8 ovarian; OVCAR-5 ovarian; OVCAR-4 ovarian; SK-OV-3 ovarian; IGROV1 ovarian; NCI/ADR-RES ovarian; T-47D breast; MDA-MB-435 melanoma; MCF7 breast; HCT-116 colon.
Common to all, as to assay: NCI-60 one-dose screen, 48 h (100 = growth as untreated, 0 = no growth, -100 = all killed)
What all share (details): 10 µM

For `COc1cc(OC)c(S(=O)(=O)N(CCCl)CCCl)cc1C(=O)/C=C/c1cc(OC)c(OC)c(OC)c1`, the growth in the test with HOP-92 NSCLC was 9.15% (active); with 786-0 renal it was -59.7% (active); in the test on MALME-3M melanoma, -15.6% (active); in the test with RXF 393 renal, -75.5% (active); with EKVX NSCLC it was 12.3%; in the test on SN12C renal, 8.6% (active). The growth was 3.84% (active) in the test on TK-10 renal; -0.926% (active) in the test with A498 renal; 1.08% (active) in the test with CCRF-CEM leukemia; -24.3% (active) in the test with RPMI-8226 leukemia; 9.85% (active) in the test on OVCAR-8 ovarian; -1.21% (active) in the test on OVCAR-5 ovarian. The growth in the test with OVCAR-4 ovarian was 23.2%; in the test on SK-OV-3 ovarian, 9.62% (active); with IGROV1 ovarian it was 0.296% (active); in the test on NCI/ADR-RES ovarian, 4.75% (active); in the test on T-47D breast, 21%; in the test with MDA-MB-435 melanoma, -31.5% (active). For the same compound, the growth with MCF7 breast was -39.2% (active); in the test on HCT-116 colon it was -87.7% (active).
`N#C[Se]CC(=O)Nc1cccc(C(F)(F)F)c1`: the growth with HOP-92 NSCLC was -69.3% (active); in the test with 786-0 renal, -54% (active); in the test with MALME-3M melanoma it was -95.3% (active); with RXF 393 renal it was -40.9% (active); with EKVX NSCLC, -94.5% (active); in the test with SN12C renal it was -78.1% (active). Further, the growth was -79.8% (active) in the test with TK-10 renal; -69.6% (active) with A498 renal; 22.5% in the test with CCRF-CEM leukemia; 10.2% in the test on RPMI-8226 leukemia; -49.9% (active) in the test with OVCAR-8 ovarian; -36.7% (active) with OVCAR-5 ovarian. Also, the growth with OVCAR-4 ovarian was 36.8%; with SK-OV-3 ovarian, 14%; in the test on IGROV1 ovarian, -64.5% (active); in the test with NCI/ADR-RES ovarian, -60.8% (active); with T-47D breast, 51%; in the test on MDA-MB-435 melanoma it was -18.1% (active). For the same compound, the figures for the growth with MCF7 breast and with HCT-116 colon were 6% (active) and -66.8% (active), respectively.
For `O=C(/C=C/c1ccco1)c1nc2ccccc2n1Cc1ccc(Br)cc1`, the growth in the test on HOP-92 NSCLC is 3.99% (active); with 786-0 renal, 23%; in the test on MALME-3M melanoma, 44.2%; in the test with RXF 393 renal, -1.81% (active); with EKVX NSCLC, 17.8%; in the test with SN12C renal, 43.4%. Besides, the growth is 77.1% with TK-10 renal; 105% in the test on A498 renal; -6.79% (active) in the test on CCRF-CEM leukemia; -5.78% (active) in the test on RPMI-8226 leukemia; 46.7% in the test on OVCAR-8 ovarian; 57% in the test on OVCAR-5 ovarian. Also, the growth is 46.5% in the test on OVCAR-4 ovarian; 103% in the test on SK-OV-3 ovarian; 31.6% in the test with IGROV1 ovarian; 25.7% in the test with NCI/ADR-RES ovarian; 4.25% (active) in the test on T-47D breast; 15.2% with MDA-MB-435 melanoma. The growth was 2.72% (active) in the test on MCF7 breast and 8.16% (active) in the test on HCT-116 colon.
With `O=C(/C=C/c1ccc(Cl)cc1)c1nc2ccccc2n1Cc1ccc(F)cc1`, the growth in the test with HOP-92 NSCLC was 16.7%; in the test on 786-0 renal, 5.13% (active); in the test on MALME-3M melanoma, 49.9%; in the test with RXF 393 renal, 19%; in the test on EKVX NSCLC it was 20.4%; in the test with SN12C renal, 19.7%. Besides, the growth in the test with TK-10 renal is 58.1%; with A498 renal, 125%; with CCRF-CEM leukemia, -13.1% (active); with RPMI-8226 leukemia it was -20.2% (active); with OVCAR-8 ovarian, 17.1%; in the test with OVCAR-5 ovarian, 19.1%. For the same compound, the growth is 58.8% in the test on OVCAR-4 ovarian; 78.1% with SK-OV-3 ovarian; 29% with IGROV1 ovarian; 7.75% (active) in the test with NCI/ADR-RES ovarian; 7.93% (active) in the test on T-47D breast; 12.1% with MDA-MB-435 melanoma. Besides, the growth is 9.25% (active) in the test with MCF7 breast and 3.49% (active) in the test on HCT-116 colon.
Regarding `CC(=O)Oc1ccccc1C(=O)[Se]C(=NC(C)C)NC(C)C`, the growth is -49.2% (active) with HOP-92 NSCLC; -95.9% (active) with 786-0 renal; -43.5% (active) with MALME-3M melanoma; -98.3% (active) in the test on RXF 393 renal; -94% (active) in the test with EKVX NSCLC; -78.7% (active) in the test on SN12C renal. Besides, the growth is -98.5% (active) in the test with TK-10 renal; -24.8% (active) with A498 renal; -1.77% (active) in the test with CCRF-CEM leukemia; -20% (active) in the test with RPMI-8226 leukemia; -86.3% (active) with OVCAR-8 ovarian; -66.5% (active) with OVCAR-5 ovarian. The growth in the test on OVCAR-4 ovarian was -56% (active); in the test on SK-OV-3 ovarian it was -95.6% (active); in the test with IGROV1 ovarian it was -89.8% (active); in the test with NCI/ADR-RES ovarian, -25.3% (active); in the test on T-47D breast, -45.6% (active); in the test with MDA-MB-435 melanoma it was -94.1% (active). Further, the growth was -55% (active) in the test with MCF7 breast and -82.4% (active) in the test with HCT-116 colon.
For `O=C(/C=C/c1ccc(F)cc1)c1nc2ccccc2n1Cc1ccc(Br)cc1`, the growth is -51.5% (active) in the test with HOP-92 NSCLC; -82.4% (active) with 786-0 renal; -77.9% (active) with MALME-3M melanoma; -91.1% (active) with RXF 393 renal; -91.5% (active) in the test with EKVX NSCLC; -40.4% (active) in the test with SN12C renal. Besides, the growth in the test on TK-10 renal is -19.1% (active); with A498 renal, 58.6%; in the test with CCRF-CEM leukemia, -1.81% (active); in the test with RPMI-8226 leukemia, -34.7% (active); in the test with OVCAR-8 ovarian it was -1.74% (active); in the test with OVCAR-5 ovarian it was -55.1% (active). In addition, the growth in the test on OVCAR-4 ovarian is 19.2%; with SK-OV-3 ovarian it was 30.2%; in the test with IGROV1 ovarian it was -35% (active); in the test on NCI/ADR-RES ovarian, -59.8% (active); in the test on T-47D breast it was -52.5% (active); with MDA-MB-435 melanoma, -74% (active). In addition, the results for the growth with MCF7 breast and in the test with HCT-116 colon were -27.4% (active) and -79.4% (active), respectively.
For `C=CC[Se]C(=O)c1ccc(C(=O)[Se]CC=C)s1`, the growth with HOP-92 NSCLC was -29.9% (active); with 786-0 renal it was -96.3% (active); with MALME-3M melanoma, -47.7% (active); with RXF 393 renal it was -93.6% (active); with EKVX NSCLC it was -89.2% (active); with SN12C renal, -55.8% (active). The growth is -80% (active) in the test with TK-10 renal; -5.42% (active) with A498 renal; -12% (active) in the test with CCRF-CEM leukemia; -26.8% (active) in the test on RPMI-8226 leukemia; -80.5% (active) in the test with OVCAR-8 ovarian; -61.8% (active) in the test on OVCAR-5 ovarian. The growth is -67.6% (active) in the test with OVCAR-4 ovarian; -95.2% (active) in the test with SK-OV-3 ovarian; -78.9% (active) in the test on IGROV1 ovarian; -23.1% (active) in the test with NCI/ADR-RES ovarian; -40.4% (active) in the test with T-47D breast; -82.8% (active) with MDA-MB-435 melanoma. For the same compound, the growth with MCF7 breast was -55.4% (active); in the test on HCT-116 colon it was -77.9% (active).
Take `COc1ccc2cc([C@H](C)C(=O)[Se]CCC#N)ccc2c1`: the growth with HOP-92 NSCLC was -82.1% (active); with 786-0 renal, -83.9% (active); in the test on MALME-3M melanoma, -44.7% (active); with RXF 393 renal, -82.3% (active); in the test with EKVX NSCLC, -83.7% (active); in the test on SN12C renal it was -16.8% (active). For the same compound, the growth is -90.4% (active) in the test with TK-10 renal; -71.1% (active) with A498 renal; 7.91% (active) with CCRF-CEM leukemia; -17.8% (active) in the test with RPMI-8226 leukemia; -82.9% (active) with OVCAR-8 ovarian; -31.8% (active) in the test with OVCAR-5 ovarian. For the same compound, the growth was -44.3% (active) in the test on OVCAR-4 ovarian; -70.6% (active) with SK-OV-3 ovarian; -51.7% (active) in the test on IGROV1 ovarian; -14.4% (active) with NCI/ADR-RES ovarian; 12% in the test on T-47D breast; -69.7% (active) in the test with MDA-MB-435 melanoma. Moreover, the figures for the growth in the test on MCF7 breast and with HCT-116 colon were -8.25% (active) and -62% (active), respectively.
